According to the supplement of paper PMC7261846:
± gives the uncertainty stated by the source.

System: Candida albicans SNY425 biofilm
Experiment: biofilm OD600 with compound plus antifungal (OD600 (absorbance)); higher = more biofilm remaining
[1] = assay detail: disruption of 24-h mature biofilm (compound + antifungal for a second 24 h)
[2] = assay detail: sustained inhibition (compound + antifungal during 90-min adherence and 24-h growth)

| Structure (SMILES) | biofilm OD600 [1] | biofilm OD600 [2] |
| --- | --- | --- |
| O=C[C@@H]1CCCN1C(=O)[C@@H]1CCCN1C(=O)OCc1ccccc1 [Z-Prolyl-prolinal] + CC[C@H](C)C[C@H](C)CCCCCCCCC(=O)N[C@H]1C[C@@H](O)[C@@H](NCCN)NC(=O)[C@@H]2[C@@H](O)CCN2C(=O)[C@H]([C@H](O)CCN)NC(=O)[C@H]([C@H](O)[C@@H](O)c2ccc(O)cc2)NC(=O)[C@@H]2C[C@@H](O)CN2C(=O)[C@H]([C@@H](C)O)NC1=O [caspofungin] (first compound 12.5 µM) | 0.261 ± 0.0097 | 0.153 ± 0.0098 |
| C[C@]1(Cn2ccnn2)[C@H](C(=O)O)N2C(=O)C[C@H]2S1(=O)=O [Tazobactam] + C[C@@H]1[C@H](O)[C@@H](C)/C=C/C=C/C=C/C=C/C=C/C=C/C=C/[C@H](O[C@@H]2O[C@H](C)[C@@H](O)[C@H](N)[C@@H]2O)C[C@@H]2O[C@](O)(C[C@@H](O)C[C@@H](O)[C@H](O)CC[C@@H](O)C[C@@H](O)CC(=O)O[C@H]1C)C[C@H](O)[C@H]2C(=O)O [amphotericin B] (first compound 12.5 µM) | 0.308 ± 0.008 | 0.193 ± 0.0071 |
| CC1(C)C[C@@H]1C(=O)N/C(=C\CCCCSC[C@H](N)C(=O)O)C(=O)O [Cilastatin] + C[C@@H]1[C@H](O)[C@@H](C)/C=C/C=C/C=C/C=C/C=C/C=C/C=C/[C@H](O[C@@H]2O[C@H](C)[C@@H](O)[C@H](N)[C@@H]2O)C[C@@H]2O[C@](O)(C[C@@H](O)C[C@@H](O)[C@H](O)CC[C@@H](O)C[C@@H](O)CC(=O)O[C@H]1C)C[C@H](O)[C@H]2C(=O)O [amphotericin B] (first compound 12.5 µM) | 0.293 ± 0.012 | 0.211 ± 0.015 |
| O=c1oc(Cl)c(Cl)c2ccccc12 [3,4-Dichloroisocoumarin] + OC(Cn1cncn1)(Cn1cncn1)c1ccc(F)cc1F [fluconazole] (first compound 12.5 µM) | 0.237 ± 0.011 | 0.154 ± 0.014 |
| CC(NC(=O)C(Cc1ccccc1)NC(=O)OCc1ccccc1)C(=O)CF (stereo not given) + CC[C@H](C)C[C@H](C)CCCCCCCCC(=O)N[C@H]1C[C@@H](O)[C@@H](NCCN)NC(=O)[C@@H]2[C@@H](O)CCN2C(=O)[C@H]([C@H](O)CCN)NC(=O)[C@H]([C@H](O)[C@@H](O)c2ccc(O)cc2)NC(=O)[C@@H]2C[C@@H](O)CN2C(=O)[C@H]([C@@H](C)O)NC1=O [caspofungin] (first compound 12.5 µM) | 0.3 ± 0.005 | 0.185 ± 0.0046 |
| CCC[C@@]1(CCc2ccccc2)CC(O)=C([C@H](CC)c2cccc(NS(=O)(=O)c3ccc(C(F)(F)F)cn3)c2)C(=O)O1 [tipranavir] + OC(Cn1cncn1)(Cn1cncn1)c1ccc(F)cc1F [fluconazole] (first compound 12.5 µM) | 0.256 ± 0.0057 | 0.143 ± 0.0085 |
| CC(C)C[C@H](NP(=O)(O)O[C@@H]1O[C@@H](C)[C@H](O)[C@@H](O)[C@H]1O)C(=O)N[C@@H](Cc1c[nH]c2ccccc12)C(=O)O [Phosphoramidon] + CC[C@H](C)C[C@H](C)CCCCCCCCC(=O)N[C@H]1C[C@@H](O)[C@@H](NCCN)NC(=O)[C@@H]2[C@@H](O)CCN2C(=O)[C@H]([C@H](O)CCN)NC(=O)[C@H]([C@H](O)[C@@H](O)c2ccc(O)cc2)NC(=O)[C@@H]2C[C@@H](O)CN2C(=O)[C@H]([C@@H](C)O)NC1=O [caspofungin] (first compound 12.5 µM) | 0.273 ± 0.012 | 0.191 ± 0.013 |
| CC(NC(=O)C(Cc1ccccc1)NC(=O)OCc1ccccc1)C(=O)CF (stereo not given) + C[C@@H]1[C@H](O)[C@@H](C)/C=C/C=C/C=C/C=C/C=C/C=C/C=C/[C@H](O[C@@H]2O[C@H](C)[C@@H](O)[C@H](N)[C@@H]2O)C[C@@H]2O[C@](O)(C[C@@H](O)C[C@@H](O)[C@H](O)CC[C@@H](O)C[C@@H](O)CC(=O)O[C@H]1C)C[C@H](O)[C@H]2C(=O)O [amphotericin B] (first compound 12.5 µM) | 0.307 ± 0.0094 | 0.185 ± 0.005 |
| O=C(NCCCCN1CCOCC1)c1cc2ccccc2o1 + OC(Cn1cncn1)(Cn1cncn1)c1ccc(F)cc1F [fluconazole] (first compound 12.5 µM) | 0.258 ± 0.0098 | 0.158 ± 0.008 |
| N[C@H](C(=O)O)[C@@H]1CC(Cl)=NO1 [Acivicin] + OC(Cn1cncn1)(Cn1cncn1)c1ccc(F)cc1F [fluconazole] (first compound 4 µM) | 0.279 ± 0.0067 | 0.123 ± 0.0055 |
